Hit rate of the full screen: of about 330,000 compounds, about 10,000 (3%) were called active.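 The calls were made as follows: active = inhibition of at least 50% at 8 µM in the primary screen; inactive = the rest.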 Only a selection was taken, and actives are over-represented in it overall.
These compounds were tested against Protein Mdm4 (Homo sapiens) + E3 ubiquitin-protein ligase Mdm2 (Homo sapiens) (UniProt O15151+Q00987) (assay: disruptors of Mdm2/MdmX RING complex – cell-based, luminescence, split luciferase, SaOS-2, uHTS, primary screen (AID 485346)). Conditions: SaOS-2 split-luciferase Mdm2/MdmX complementation, at 8 µM, stronger effect = higher value.
Sequence of Protein Mdm4 (Homo sapiens) + E3 ubiquitin-protein ligase Mdm2 (Homo sapiens) (O15151 whole entry, looked up): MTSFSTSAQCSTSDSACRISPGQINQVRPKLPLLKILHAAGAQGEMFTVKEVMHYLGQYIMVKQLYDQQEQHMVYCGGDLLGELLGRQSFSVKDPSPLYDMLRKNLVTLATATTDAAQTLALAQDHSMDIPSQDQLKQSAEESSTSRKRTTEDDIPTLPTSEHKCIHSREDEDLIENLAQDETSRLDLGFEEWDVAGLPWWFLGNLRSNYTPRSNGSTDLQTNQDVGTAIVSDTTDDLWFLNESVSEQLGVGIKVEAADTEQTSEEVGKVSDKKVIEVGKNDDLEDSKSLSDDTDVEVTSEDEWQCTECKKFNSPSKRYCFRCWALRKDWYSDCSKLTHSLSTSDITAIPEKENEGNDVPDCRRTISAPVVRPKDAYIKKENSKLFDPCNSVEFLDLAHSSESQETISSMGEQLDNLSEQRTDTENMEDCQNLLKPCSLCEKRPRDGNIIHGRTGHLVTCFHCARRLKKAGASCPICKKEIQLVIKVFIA
Sequence of Protein Mdm4 (Homo sapiens) + E3 ubiquitin-protein ligase Mdm2 (Homo sapiens) (Q00987 whole entry, looked up): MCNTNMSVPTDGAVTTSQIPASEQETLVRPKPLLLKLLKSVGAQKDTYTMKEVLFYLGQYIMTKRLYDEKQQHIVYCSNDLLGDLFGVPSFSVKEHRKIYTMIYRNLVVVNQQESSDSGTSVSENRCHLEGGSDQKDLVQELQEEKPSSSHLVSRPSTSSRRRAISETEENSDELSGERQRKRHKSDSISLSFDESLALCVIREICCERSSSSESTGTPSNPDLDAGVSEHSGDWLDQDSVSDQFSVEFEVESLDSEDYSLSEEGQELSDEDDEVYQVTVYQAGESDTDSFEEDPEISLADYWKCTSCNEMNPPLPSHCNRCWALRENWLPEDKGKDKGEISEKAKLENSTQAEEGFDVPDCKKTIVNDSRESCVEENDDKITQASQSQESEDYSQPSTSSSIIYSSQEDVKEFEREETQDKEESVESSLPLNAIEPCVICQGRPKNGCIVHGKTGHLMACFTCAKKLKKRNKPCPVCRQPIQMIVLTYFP
With `CCOc1ccc(C(C)=O)cc1COC(=O)CNC(=O)c1cccs1` the inhibition was 26.9% (inactive).
With `CSc1nnc2ccc(-c3ccc(C)cc3)nn12` the inhibition was 34.9% (inactive).
With `O=C(CCNC(=O)c1ccccc1Cl)NCc1ccco1` the inhibition was 2.16% (inactive).
With `CCCc1nc2oc3c(OCC)ncnc3c2c2c1COC(C)(C)C2` the inhibition was -1.2% (inactive).
For `COCCCN1C(=O)C(=O)/C(=C(/O)c2ccc(S(=O)(=O)N3CCOCC3)cc2)C1c1ccc(F)cc1` (stereo not drawn), the inhibition was -23.9% (inactive).
With `O=P(O)(CN1CCCCCC1)C1Cc2ccccc2C1` the inhibition was 10.7% (inactive).
`O=S(=O)(c1cccs1)N1CCN(CCOc2ccccc2)CC1` was tested, and the inhibition was 14.3% (inactive).
With `O=C1C(=O)N(CC2COc3ccccc3O2)c2ccccc21` (stereo not drawn) the inhibition was 26.1% (inactive).
With `O=C(Nc1cc2ccccc2oc1=O)C1CCCCC1` the inhibition was -82.7% (inactive).
In the case of `COc1ccc(C2C(C#N)=C(N)Oc3cc(N)ccc32)cc1OC` (stereo not drawn), the inhibition is reported as 50.9% (active).
`O=C(/C=C/c1ccccc1)Nc1nnc(SCC(=O)c2ccc3ccccc3c2)s1` was tested, and the inhibition was 69.7% (active).
In the case of `C=CCSc1ccc(S(=O)(=O)N2CCN(C)CC2)cn1`, the inhibition is reported as 13.1% (inactive).
In the case of `Cc1ccc(/C=C/C(=O)OCC(=O)Nc2cccnc2Cl)cc1`, the inhibition is reported as 7.79% (inactive).
In the case of `Cc1cccc(NC(=O)c2nnn(-c3cccc(C(F)(F)F)c3)c2N)c1`, the inhibition is reported as 8% (inactive).
`CCCNc1c(N)c(=O)c1=O` was tested, and the inhibition was 12.6% (inactive).
`COCCSc1nnc(NC(=O)CCS(=O)(=O)Cc2ccccc2)s1` was tested, and the inhibition was 25.9% (inactive).
With `CC(=O)Nc1ccc(S(=O)(=O)N(CCc2ccccc2)CC(=O)N/N=C/c2ccc(C(=O)O)cc2)cc1` the inhibition was -1.72% (inactive).
In the case of `CSc1nc(N(C)NC(=O)c2cccc(C)c2)c2ccccc2n1`, the inhibition is reported as 63% (active).
For `COc1ccc(CC(=O)N/N=C(\C)c2ccccn2)cc1`, the inhibition was 56.7% (active).
For `Cn1c(C(=O)NCCCN2CCN(c3cccc(Cl)c3)CC2)cc2c(=O)n(C)c3ccccc3c21`, the inhibition was 76.9% (active).
For `Cc1n[nH]c(=O)c2c(NC(=O)COC(=O)c3ncc(Cl)c(Cl)c3Cl)oc(C)c12`, the inhibition was 8.36% (inactive).
`Cc1cc(C)n(CCNCc2c(C(=O)N3C[C@@H](C)O[C@@H](C)C3)nc3ccc(Cl)cn23)n1` was tested, and the inhibition was 6.66% (inactive).
In the case of `COc1ccc(C(=O)/C=C/Nc2ccccn2)cc1`, the inhibition is reported as 56.3% (active).
In the case of `COc1ccccc1NC(=O)CCC(=O)N1CC(C)Oc2ccc(C)cc21` (stereo not drawn), the inhibition is reported as 13.9% (inactive).
In the case of `CC(=O)C1=C(C)NC2=C(C(=O)CC(C)(C)C2)C1C` (stereo not drawn), the inhibition is reported as 14.7% (inactive).
For `Cc1ccc(NC(=O)C(=O)NCC2CCN(C(=O)c3cccc([N+](=O)[O-])c3)CC2)cc1`, the inhibition was -4.26% (inactive).
For `CC1CN(C(=O)CCC(=O)NCc2cccnc2)c2ccccc2O1` (stereo not drawn), the inhibition was -8.45% (inactive).
In the case of `COc1ccccc1C(=O)NN1C(=O)C2C3C=CC(O3)C2C1=O` (stereo not drawn), the inhibition is reported as 14.8% (inactive).
`O=C(/C=C/c1cccc([N+](=O)[O-])c1)OCC(=O)N1CCOCC1` was tested, and the inhibition was 9.38% (inactive).
For `CO[C@@H]1[C@@H](OC(N)=O)[C@@H](O)C(Oc2ccc3c(O)c(NC(=O)c4ccc(O)c(CC=C(C)C)c4)c(=O)oc3c2C)OC1(C)C` (stereo partly drawn), the inhibition was 20.1% (inactive).
In the case of `COc1ccc(CNc2nnnn2C)cc1`, the inhibition is reported as -2.21% (inactive).
For `CCN(C(=O)CN1C(=O)/C(=C/c2ccc(F)cc2)SC1=S)C1CCS(=O)(=O)C1` (stereo not drawn), the inhibition was -3.51% (inactive).
For `CN(C)CCNC(=O)/C(=C/c1cccc([N+](=O)[O-])c1)NC(=O)c1ccccc1`, the inhibition was -8% (inactive).
`CCOc1ccc(C2c3[nH]c4ccccc4c3CCN2Cc2cccn2-c2ncccn2)cc1` (stereo not drawn) was tested, and the inhibition was 76.2% (active).
With `CCOC(=O)C1CSC(CC(=O)Nc2ccc(OCC)cc2)C(=O)N1` (stereo not drawn) the inhibition was 9.79% (inactive).
With `CCOC(=O)C1=C(C)N=C2c3ccccc3C(=O)C2C1c1ccc(Br)cc1` (stereo not drawn) the inhibition was 24% (inactive).
For `Cc1ccc(-c2cccc([C@H]3[C@@H]4C=CC[C@@H](C)[C@@H]4C(=O)N3Cc3ccccc3)c2)cc1`, the inhibition was 69.8% (active).
`O=C(Nc1ccc2c(c1)OCCO2)C1CCCN(c2ncccn2)C1` (stereo not drawn) was tested, and the inhibition was -64.3% (inactive).
For `Cc1cc(Nc2cccc(C)c2C)n2ncnc2n1`, the inhibition was -28.4% (inactive).
In the case of `Cc1ccc2c(c1)N(CC(=O)N(Cc1ccccn1)Cc1ccco1)C(=O)C(C(C)C)O2` (stereo not drawn), the inhibition is reported as 2.25% (inactive).
In the case of `NC(N)=Nc1nc(-c2ccccc2)c2cc(Cl)ccc2n1`, the inhibition is reported as 97.4% (active).
In the case of `COC(=O)c1ccc(C23CC4(C2)[C@H](CN(Cc2cccnc2)[C@@H]4c2ccccc2)C3c2ccc(Cl)nc2)cc1` (stereo partly drawn), the inhibition is reported as 21.5% (inactive).
In the case of `Cc1cccc(-n2ncc(Cl)c(Cl)c2=O)c1`, the inhibition is reported as 100% (active).
With `CC1=C/C(=N\OS(=O)(=O)c2ccccc2)C=CC1=O` the inhibition was 89.3% (active).
`COc1ccc(CN(C)C(=O)CC(c2ccccc2)c2ccccc2)cc1` was tested, and the inhibition was 2.66% (inactive).
`Cc1cccc(NC(=O)NC(=S)NC(=O)c2ccccc2)c1` was tested, and the inhibition was -38.5% (inactive).
With `CCN1C(=S)N[C@@H](CCc2ccccc2)[C@H](C(=O)OC)[C@H]1C` the inhibition was 6.92% (inactive).
In the case of `c1ccc2c(NCC3CCCO3)nc(-c3ccncc3)nc2c1` (stereo not drawn), the inhibition is reported as -16.8% (inactive).
With `Cc1cccc(-n2ncc(C#N)c2-n2cccc2)c1` the inhibition was 18.1% (inactive).
For `Cc1cnc(C(=O)N2CCCC(N3CCN(c4ccccc4F)CC3)C2)cn1` (stereo not drawn), the inhibition was 1.8% (inactive).
For `Cc1ccc(S(=O)(=O)N2CCN(C(=O)Cn3c(=O)cnc4ccccc43)CC2)c(C)c1`, the inhibition was 12.2% (inactive).
With `COc1ccc(NC(=O)C(=O)NCC(=O)Nc2cccc(C(F)(F)F)c2)cc1` the inhibition was 12.2% (inactive).
For `O=C(NCc1ccc2c(c1)OCO2)c1c(O)nc2sccn2c1=O`, the inhibition was 16.7% (inactive).
For `COc1ccc(Oc2cn[nH]c2-c2ccc(OC)cc2O)cc1`, the inhibition was 14.4% (inactive).
In the case of `Cc1nonc1OCCn1nnnc1N`, the inhibition is reported as 6.95% (inactive).
`CCOC(=O)CC1C(=O)NCCN1c1nc2c(C)cccn2c(=O)c1/C=C1\SC(=S)N(C(C)CC)C1=O` (stereo not drawn) was tested, and the inhibition was 59% (active).
For `C=C(C)c1cccc(C(C)(C)NC(=O)NCCN(CC)CC)c1`, the inhibition was 14.6% (inactive).
With `C[C@@H](O)c1nc2ccccc2n1N` the inhibition was -21.5% (inactive).

Source: PubChem BioAssay AID485346 (Sanford-Burnham Center for Chemical Genomics, 2010)
